Only some compounds are listed: those with a hit (about 3.4% of all), similar ones and a draw of the others.
MITF primary = MITF inhibitors, primary screen, biochemical, AlphaScreen, human; Microphthalmia-associated transcription factor (Homo sapiens), O75030; inhibition, % at 2.6 µM; actives 0.91% (n = 650,000); AlphaScreen MITF homodimerization, bead proximity signal; in the data active means inhibition above about 50%
TEAD-YAP block = TEAD-YAP interaction inhibition, primary screen, TEAD-YAP interaction inhibitor project, luminescence, HEK-TIYL cells. TEAD-Gal4/YAP UAS-luciferase luminescence. inhibition, % at 9.12 µM. actives 1.4% (n = 640,000). AID 1259422, 2018; in the data active means inhibition above about 32%
GPR151 activ = activators of human GPR151, primary screen, cell-based, PathHunter beta-arrestin, luminescence | actives 1% (n = 650,000) | PathHunter beta-arrestin GPR151 cells | activation, % at 11.2 µM | G-protein coupled receptor 151 (Homo sapiens), Q8TDV0; in the data active means activation above about 4.9%
FBW7 act = FBW7 E3 ligase activators, primary screen, biochemical, AlphaScreen, human | actives 0.13% (n = 650,000) | AlphaScreen FBW7–phospho-cyclin E peptide binding, activator screen | normalized activity (activation), % at 26.1 µM | F-box/WD repeat-containing protein 7 (Homo sapiens), Q969H0; in the data active means normalized activity above about 1.9%;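 further: purified mutant Fbw7 with reduced substrate affinity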
GPR151 confirm = GPR151 activators, triplicate retest, confirmation, cell-based, PathHunter beta-arrestin, luminescence | shares compounds with GPR151 activ | AID 1508609, 2020 | GPR151 PathHunter beta-arrestin cells, 90 min; % of EA-reagent control over plate median | 6,700 tested, under 10 active | activation, % at 11.2 µM;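 active means mean percent activation across replicates above the confirmation screen cutoff of 4.91%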
GPR119 ag = GPR119 activators in beta-arrestin cells, counter-screen for GPR151 activator project, cell-based, PathHunter beta-arrestin, luminescence, triplicate; shares compounds with GPR151 activ; 90 min; 0 = compound-well median, 100 = enzyme-acceptor control; activation, % at 11.2 µM; actives 0.3% (n = 6,700); AID 1508611, 2020;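 active means mean percent activation in the counterscreen above 29.09%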;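 further: counterscreen on off-target GPR119 to flag nonselective hits from the GPR151 activator screen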
Target sequence (Q8TDV5 whole entry, looked up): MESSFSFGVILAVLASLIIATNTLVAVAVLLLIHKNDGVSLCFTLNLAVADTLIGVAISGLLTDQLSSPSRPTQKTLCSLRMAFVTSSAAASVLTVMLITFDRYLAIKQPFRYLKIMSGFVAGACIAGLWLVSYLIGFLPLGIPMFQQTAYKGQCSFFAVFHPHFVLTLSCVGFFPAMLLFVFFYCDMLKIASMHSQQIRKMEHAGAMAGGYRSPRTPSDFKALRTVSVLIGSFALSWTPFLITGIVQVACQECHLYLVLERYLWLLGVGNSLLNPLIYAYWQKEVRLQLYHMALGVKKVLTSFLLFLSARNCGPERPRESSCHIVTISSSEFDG
Each line names hits and unclear results; the compound was inactive in the other large screens (follow-up assays come after a bar, where shown); ! = not active in a repeat.

COc1ccc(CC(=O)Nc2nccs2)cc1OC	none
Cc1cc(NCCCN2CCOCC2)n2nc(-c3ccc(F)cc3)cc2n1	none
CCOc1cc(-c2nnc(SCC(=O)NCc3ccc(C)cc3)nc2-c2ccc(OC)c(OCC)c2)ccc1OC	none
CCCNc1cc(Nc2ncccn2)nc(N)n1	none
CCc1ccc(NC(=O)CN(C)S(=O)(=O)c2ccc3c(c2)CCC(=O)N3)cc1	none
O=Cc1cn(CC(=O)NCc2ccccc2)c2ccccc12	none
O=C(N/N=C/c1ccc(Oc2ccc([N+](=O)[O-])cn2)cc1)c1cccc([N+](=O)[O-])c1	GPR151 activ 5.0 | GPR151 confirm inactive | GPR119 ag inactive
CCOC(=O)CC(=O)N1CCc2nc(-c3cccnc3)nc(N3CCCCCC3)c2C1	GPR151 activ 7.1 | GPR151 confirm inactive | GPR119 ag inactive
Cc1ccc(CN2CCNC(=O)C2CC(=O)N(Cc2nccn2C)C(C)C)o1 (configuration not stated)	none
O=C(O)CN(CC(=O)Nc1ccc2c(c1)OCCCO2)Cc1ccccc1	GPR151 activ 9.1 | GPR151 confirm inactive | GPR119 ag inactive
Cn1c(SCC(=O)c2ccc(F)cc2)nnc1-c1cccc([N+](=O)[O-])c1	GPR151 activ 5.7 | GPR151 confirm inactive | GPR119 ag inactive
Cc1ccc2c(c1)-c1c(ssc1=S)C(C)(C)N2C(=O)c1ccccc1Cl	GPR151 activ 6.2 | GPR151 confirm inactive | GPR119 ag inactive
O=C(O)c1ccc(NS(=O)(=O)/C=C/c2ccccc2)cc1	GPR151 activ 7.0 | GPR151 confirm inactive | GPR119 ag inactive
COCCCNc1ncnc2sc(C)cc12	none
O=C(CSc1ncnc2c1nnn2Cc1ccc(F)cc1)N1CCC(Cc2ccccc2)CC1	none
CCN(C(=O)C1CCCN1S(=O)(=O)c1cccc2nsnc12)c1cccc(C)c1 (configuration not stated)	GPR151 activ 8.2 | GPR151 confirm inactive | GPR119 ag inactive
CC(C)COc1ccc(C(=O)Nc2sc3c(c2C(=O)O)CC(C)(C)OC3)cc1	none
Nc1cccc(-c2ncc(C(=O)NCCc3ccc(O)cc3)s2)c1	GPR151 activ 5.5 | GPR151 confirm inactive | GPR119 ag inactive
COc1ccc2nc(NC(=O)C34CCC(C)(C(=O)C3)C4(C)C)sc2c1 (configuration not stated)	GPR151 activ 9.1 | GPR151 confirm inactive | GPR119 ag inactive
COC(=O)c1cc(Cl)c(NC(=O)COc2ccc(C)cc2Br)cc1OC	none
C=CCn1c(SC(C)C)nc2c1c(=O)n(C)c(=O)n2C	GPR151 activ 8.6 | GPR151 confirm inactive | GPR119 ag inactive
CCN(CC)S(=O)(=O)c1cccc(C(=O)N/N=C(\C)c2ccc(O)cc2O)c1	none
CC(=O)Nc1ccc(Nc2cc(N3CCCC3CO)ncn2)cc1 (configuration not stated)	GPR151 activ 5.2 | GPR151 confirm inactive | GPR119 ag inactive
COC(=O)c1ccc(/C=N/NC(=O)c2cc(-c3cccs3)[nH]n2)cc1	GPR151 activ 7.4 | GPR151 confirm inactive | GPR119 ag inactive
C=CCN1C(=O)c2oc3ccccc3c(=O)c2C1c1ccc(O)c(OC)c1 (configuration not stated)	none
COCCn1c(-c2ccc(F)cc2)nc2c(c(=O)c3ccccc3n2C)c1=O	none
CN(Cc1ccccc1)C(=O)C1CCN(S(=O)(=O)c2ccc3c(c2)OCC(=O)N3)CC1	GPR151 activ 6.7 | GPR151 confirm inactive | GPR119 ag inactive
COc1ccc(-c2cc(C(F)(F)F)n3nc(C(=O)N4CCN(c5ccccc5Cl)CC4)cc3n2)cc1	GPR151 activ 6.1 | GPR151 confirm inactive | GPR119 ag inactive
Cc1cc(C)cc(C(=O)O/N=C(\N)c2ccc([N+](=O)[O-])cc2)c1	none
Cc1nc(NCCC2=CCCCC2)c2c3c(sc2n1)CCC3	none
Cc1cccc(NC(=O)c2cc(N3C(=O)CCC3=O)ccc2N2CCCCC2)c1	GPR151 activ 8.2 | GPR151 confirm inactive | GPR119 ag inactive
O=C(Cn1cnc2ccccc21)NCCCN1CCOCC1	GPR151 activ 5.9 | GPR151 confirm inactive | GPR119 ag inactive
CCN(CC)CCNC(=O)c1sc2ncnc(N(C)c3ccccc3)c2c1C	none
O=C(O)C(O)c1ccc(Br)cc1 (configuration not stated)	none
CC(=O)c1nc2ccccc2n1S(=O)(=O)c1ccc(Cl)cc1	GPR151 activ 5.2 | GPR151 confirm inactive | GPR119 ag inactive
COc1ccc(/C=C2\C=C(c3ccccc3)N(c3ccc(Cl)c(Cl)c3)C2=O)cc1	none
CCN(CC)CCN1C(=O)c2ccccc2NC1c1ccc(Cl)cc1 (configuration not stated)	GPR151 activ 7.6 | GPR151 confirm inactive | GPR119 ag inactive
CCOCc1cc(CN2CCN(CCC(C)C)C(CCO)C2)ccc1OC (configuration not stated)	none
COC(=O)C1=C(C)N=c2s/c(=C\c3c(F)cccc3Cl)c(=O)n2C1c1ccccc1 (configuration not stated)	GPR151 activ 5.3 | GPR151 confirm inactive | GPR119 ag inactive
Cc1cccc(NC(=O)c2ccc(N3C(=O)C4C5C=CC(C6CC56)C4C3=O)cc2)c1 (configuration not stated)	none
O=C(NCCC1CCCCN1S(=O)(=O)c1cccs1)C(=O)NC1CCCC1 (configuration not stated)	none
CC(=O)Nc1nnc(COc2ccc(Br)cc2)s1	GPR151 activ 7.9 | GPR151 confirm inactive | GPR119 ag inactive
O=C(O)CN=C(NS(=O)(=O)c1ccccc1)c1ccccc1	GPR151 activ 4.9! | GPR151 confirm inactive | GPR119 ag inactive
CCCc1nnc(NC(=O)c2nc(S(C)(=O)=O)ncc2Cl)s1	none
COc1ccc(NC(=O)Cc2nc3ccccc3[nH]2)cc1	TEAD-YAP block 38, GPR151 activ 18 | GPR151 confirm inactive | GPR119 ag inactive
O=C(CN1c2cccc3cccc(c23)S1(=O)=O)Nc1ccc(Br)cc1F	GPR151 activ 7.1 | GPR151 confirm inactive | GPR119 ag inactive
CCCNC(=O)c1cc(-c2ccc(Br)cc2)on1	none
CCN(CC)S(=O)(=O)c1cc(C(=O)Nc2ccc(Br)cc2)ccc1F	none
COc1cc(Nc2nc(Nc3ccncc3)nc3c2ncn3C2CCCCC2)cc(OC)c1OC	GPR151 activ 6.1 | GPR151 confirm inactive | GPR119 ag inactive
COc1ccc(C)cc1S(=O)(=O)N(CC(=O)N1CCOCC1)Cc1ccccc1	GPR151 activ 12 | GPR151 confirm inactive | GPR119 ag inactive
O=C(CCCn1cccc1)Nc1ccc(F)cc1F	GPR151 activ 6.7 | GPR151 confirm inactive | GPR119 ag inactive
